This passage reports growth results from PubChem BioAssay (NCI).

About 83,000 compounds went through this panel and 20% of them were active in at least one assay; those are over-represented in the sample as a whole.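 Plates (96-well) were seeded with cells, treated with compound at one concentration, and incubated for 48 hours before percent growth was determined.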 The source made the active and inactive calls. Rule for the calls: active = growth percent below 10; inactive = the rest.

The subject of one experiment is UACC-62 melanoma. The experiment can be described thus: NCI-60 one-dose screen, 48 h (100 = growth as untreated, 0 = no growth, -100 = all killed). As to conditions: 10 µM.
In the case of `CC(C)(C)NC/C(=C\c1ccccc1)C(=O)c1ccccc1`, the growth was -79.3% (active).

As for `COc1ccc(-c2ccc3cc(C(=O)Nc4ccc(O)c(C(=O)/C=C/c5cc(OC)c(OC)c(OC)c5)c4)ccc3c2)cc1`, the growth is 71.1% (inactive).

Regarding `CCCCN(CCCC)c1cc(C(=O)CCCCCN)c2ccccc2n1`, the growth was 105% (inactive).

Regarding `COc1ccc(NC(=O)Cc2nc3nc4sc(C)c(C)c4c(=O)n3[nH]2)cc1`, the growth was 107% (inactive).

Regarding `COc1cc(-c2nc(-c3nnc(-c4ccc(F)c(Cl)c4)o3)c3ccccn23)cc(OC)c1OC`, the growth is 33.9% (inactive).

Take `NC(=O)SCC(=O)Nc1ccc(S(N)(=O)=O)cc1`: the growth was 89% (inactive).

As to `Nc1nccc(Nc2ccccc2)n1`, the growth was 105% (inactive).

With `Oc1[nH]c2cc(Cl)ccc2c1/C=c1/ccc2c(c1)N=C(c1cc(F)cc(F)c1)N=2`, the growth was 36.4% (inactive).

Consider `c1ccc2c(c1)oc1c3cccnc3ccc21`, for which the growth was 92.8% (inactive).

In the case of `COc1ccc2c(c1)sc1nc(-c3ccccc3)c(-c3ccsc3)n12`, the growth was 36.3% (inactive).

Regarding `CSc1cc(SC)ncn1`, the growth was 93.7% (inactive).

Regarding `COc1ccc2c(c1)sc1nc(-c3ccccc3)c(-c3ccc(O)c(OC)c3)n12`, the growth was 66.2% (inactive).

As for `CCCCCCCCCCCCCC[n+]1ccc(C(N)=O)cc1`, the growth is 0.667% (active).

Consider `CN1c2ccccc2[C@]2(Cc3ccccc3)Cc3ccccc3N[C@H]12`, for which the growth was 87.5% (inactive).

For `CCN(CC)CCSCCCNc1c2ccc(Cl)cc2nc2ccc(OC)cc12`, the growth is -72.9% (active).

Take `CC(=O)c1cc(Br)ccc1O`: the growth was 104% (inactive).

As for `COc1ccc(-c2nc3sccn3c2-c2nc3c([nH]2)C(=O)c2ccccc2C3=O)cc1`, the growth is 82.2% (inactive).

With `N=C1c2nc3n(c2C(=O)c2nc4n(c21)CCCC4)CCCC3`, the growth was -85.1% (active).

Regarding `COc1ccc(-c2nc3ccccn3c2-c2nnc(-c3cc(OC)c(OC)c(OC)c3)o2)cc1`, the growth is 68.5% (inactive).

For the compound `CCN(CC)CCOc1nc2ccc(OC)cc2c2c1-c1ccc(OC)cc1C2=O`, the growth is 36% (inactive).

`CCCCCCCCN(CCCCCCCC)CCCCCCCCCN1CCCc2cc(OC)ccc21`: the growth was 86.8% (inactive).

Take `COc1ccc2c(c1)C(=O)c1c-2c(OCCN(C)C)nc2cc(OC)c(OC)cc12`: the growth was 83.1% (inactive).

For the compound `COc1ccc(/C(=C2\O[C@@H]([C@H]3COC(C)(C)O3)[C@H]3OC(C)(C)O[C@@H]23)c2cc(OC)c(OC)c(OC)c2)cc1O`, the growth is 93.2% (inactive).

As for `Nc1ccn(C2CC(O)C(CO)O2)c(=O)n1` (stereo not given), the growth is 100% (inactive).

As for `CC(C)=CCc1ccc(O)c(=O)cc1C(C)C`, the growth is 14.3% (inactive).

Regarding `COc1cc(NC(=O)CSc2nc3ccccc3c(=O)n2CCc2ccccc2)cc(OC)c1OC`, the growth was 25.3% (inactive).

For a further experiment, the system named is LOX IMVI melanoma. The experiment is described as above. As to conditions: 10 µM.
Regarding `C=C(C(=O)c1ccccc1)C(NC(C)(C)C)c1ccccc1` (stereo not given), the growth was -82.2% (active).

Turning to `O=c1c2ccccc2nc(SCCN2CCCCC2)n1CCc1ccccc1`, the growth was 81.6% (inactive).

As for `N=c1c2c(-c3ccccc3)c(-c3ccccc3)n(Cc3ccccc3)c2ncn1CCCO`, the growth is 13% (inactive).

For `COc1cc(/C=C2\Oc3cc(OCC(=O)c4ccccc4)ccc3C2=O)cc(OC)c1OC`, the growth is 98.5% (inactive).

On to `Cc1ccc(NC(=O)CSc2nc3ccccc3c(=O)n2CCc2ccccc2)c(C(=O)O)c1`, for which the growth is 99.6% (inactive).

For the compound `O=C(Nc1nc2ccc(F)cc2s1)c1cc(-c2ccc(F)cc2)n2nc(-c3ccccc3)cc2n1`, the growth is 85.9% (inactive).

`CN1CCCNc2c(c(=O)c2=O)NCCCN(C)CCCNc2c(c(=O)c2=O)NCCCN(C)CCCNc2c(c(=O)c2=O)NCCCN(C)CCCNc2c(c(=O)c2=O)NCCCN(C)CCCNc2c(c(=O)c2=O)NCCCN(C)CCCNc2c(c(=O)c2=O)NCCCN(C)CCCNc2c(c(=O)c2=O)NCCC1`: the growth was 58.1% (inactive).

`CCN1CCC2(CC1)OC(c1ccccc1)C(c1ccccc1)O2` (stereo not given): the growth is 90.8% (inactive).

Take `O=C(O)c1ccc(Cl)cc1Nc1ccc(F)cc1`: the growth was 43.1% (inactive).

As for `CCCCCC(=O)c1ccc(OCCCN2CCN(C(=O)OCC)CC2)cc1`, the growth was 81.7% (inactive).

Turning to `COc1ccc(NC(=O)CSc2nc3ccccc3c(=O)n2CCc2ccccc2)cc1`, the growth was 92.9% (inactive).

As for `COc1ccc(-c2nnc(-c3c(-c4ccccc4)nc4ncccn34)o2)cc1OC`, the growth was 102% (inactive).

For the compound `COc1ccc2nc3cc(Cl)ccc3c(NCCNCC(C)O)c2c1` (stereo not given), the growth is 14.5% (inactive).

Turning to `CC(C)(C)NC/C(=C\c1ccccc1)C(=O)c1ccccc1`, the growth is -77% (active).

Consider `COc1ccc(-c2ccc3cc(C(=O)Nc4ccc(O)c(C(=O)/C=C/c5cc(OC)c(OC)c(OC)c5)c4)ccc3c2)cc1`, for which the growth is 81.3% (inactive).

Turning to `CCCCN(CCCC)c1cc(C(=O)CCCCCN)c2ccccc2n1`, the growth was -18% (active).

For `COc1ccc(NC(=O)Cc2nc3nc4sc(C)c(C)c4c(=O)n3[nH]2)cc1`, the growth was 89.7% (inactive).

With `COc1cc(-c2nc(-c3nnc(-c4ccc(F)c(Cl)c4)o3)c3ccccn23)cc(OC)c1OC`, the growth is 58.2% (inactive).

On to `NC(=O)SCC(=O)Nc1ccc(S(N)(=O)=O)cc1`, for which the growth was 97% (inactive).

In the case of `Nc1nccc(Nc2ccccc2)n1`, the growth is 109% (inactive).

For the compound `Oc1[nH]c2cc(Cl)ccc2c1/C=c1/ccc2c(c1)N=C(c1cc(F)cc(F)c1)N=2`, the growth was 37.7% (inactive).

Regarding `c1ccc2c(c1)oc1c3cccnc3ccc21`, the growth is 87.1% (inactive).

Regarding `COc1ccc2c(c1)sc1nc(-c3ccccc3)c(-c3ccsc3)n12`, the growth was 40.3% (inactive).

In the case of `CSc1cc(SC)ncn1`, the growth is 105% (inactive).

For `COc1ccc2c(c1)sc1nc(-c3ccccc3)c(-c3ccc(O)c(OC)c3)n12`, the growth was 61.5% (inactive).

On to `CCCCCCCCCCCCCC[n+]1ccc(C(N)=O)cc1`, for which the growth was -48.9% (active).

Regarding `CN1c2ccccc2[C@]2(Cc3ccccc3)Cc3ccccc3N[C@H]12`, the growth is 104% (inactive).

As to `CCN(CC)CCSCCCNc1c2ccc(Cl)cc2nc2ccc(OC)cc12`, the growth is -80% (active).

Regarding `CC(=O)c1cc(Br)ccc1O`, the growth is 103% (inactive).

Regarding `COc1ccc(-c2nc3sccn3c2-c2nc3c([nH]2)C(=O)c2ccccc2C3=O)cc1`, the growth is 90.7% (inactive).

As for `N=C1c2nc3n(c2C(=O)c2nc4n(c21)CCCC4)CCCC3`, the growth is -68% (active).

Turning to `COc1ccc(-c2nc3ccccn3c2-c2nnc(-c3cc(OC)c(OC)c(OC)c3)o2)cc1`, the growth was 78.1% (inactive).

`CCN(CC)CCOc1nc2ccc(OC)cc2c2c1-c1ccc(OC)cc1C2=O`: the growth was -74.6% (active).

As for `CCCCCCCCN(CCCCCCCC)CCCCCCCCCN1CCCc2cc(OC)ccc21`, the growth was 88.6% (inactive).

For `COc1ccc2c(c1)C(=O)c1c-2c(OCCN(C)C)nc2cc(OC)c(OC)cc12`, the growth is -36.6% (active).

As to `COc1ccc(/C(=C2\O[C@@H]([C@H]3COC(C)(C)O3)[C@H]3OC(C)(C)O[C@@H]23)c2cc(OC)c(OC)c(OC)c2)cc1O`, the growth was 36.9% (inactive).

With `Nc1ccn(C2CC(O)C(CO)O2)c(=O)n1` (stereo not given), the growth is 104% (inactive).

For the compound `CC(C)=CCc1ccc(O)c(=O)cc1C(C)C`, the growth was 22% (inactive).

With `COc1cc(NC(=O)CSc2nc3ccccc3c(=O)n2CCc2ccccc2)cc(OC)c1OC`, the growth was 30.6% (inactive).
